Screening data deposited in PubChem BioAssay by National Center for Advancing Translational Sciences (NCATS).
Rows were chosen to be rich in hits. Some 21% of all compounds tested hit in one or more screens of this group.
ELG1 repair inh: blocks ELG1-dependent DNA repair in HEK293T cells. AID 504467. HEK293T ELG1-luciferase reporter, luminescence, 16 h; DNA damage induced by 5-fluorouridine. 330,000 compounds, 2.3% hits. Potency, µM (highest dose often 46.1 µM), for inactives: top-dose activity change, negative = inhibition, usual class: inhibitors; note: potency is the fitted concentration of half-maximal effect; nearly all actives have a fitted effect of over 55% in size
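Quantitative HTS, concentration-response format. 2,000 cells/well co-treated with 5-fluorouridine and compound, 16 hr in 5% CO2 at 37 °C; ONE-Glo luminescence read after 30 min.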
TDP1 cell noCPT: qHTS for Inhibitors of human tyrosyl-DNA phosphodiesterase 1 (TDP1): qHTS in cells in absence of CPT | 420,000 compounds, 15% hits | Potency, µM (highest dose often 46.2 µM), inactives show at the top dose activity change, negative = growth inhibition, usual class: inhibitors | AID 686978, 2013 | DT40 Tdp1-/- hTDP1 cells, no CPT, ATP luminescence, 48 h; note: potency is the fitted concentration of half-maximal effect; nearly all actives have a fitted effect of over 55% in size
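Chicken DT40 Tdp1-/- cells stably complemented with human TDP1 were seeded at 400 cells/well with DMSO in place of 20 nM camptothecin. After compound pinning, cells grew at least 48 hr at 37 °C; viability read by CellTiter-Glo luminescence.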
IL-1B inflam inh: blocks inflammasome-driven IL-1 beta release; 360,000 compounds, 4.7% hits; activity change, % at 57.5 µM; THP-1 LPS/ATP IL-1B secretion, AlphaLISA, 16 h; hits give low values; in the data active = activity change below about -50%; inconclusive = mostly about -30% to -49%
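THP-1 cells pretreated 1 hr with compounds (up to 57.5 uM final), then stimulated with LPS (250 ng/mL final) plus ATP (1.25 mM final); secreted IL-1B measured by AlphaLISA after 16 hr, decreased signal indicating inhibition.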
VP16 counter: counter-screen for ROR gamma inhibitors: Gal4-VP16 reporter | Drosophila S2 Gal4-VP16 UAS-luciferase, luminescence, 20 h | 310,000 compounds, 3.5% hits | Potency, µM (highest dose often 53.6 µM), for inactives: top-dose activity, negative = inhibition, usual class: inhibitors;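 note: Gal4-VP16 expression switched on by copper sulfate through the metallothionein promoter; potency is the fitted concentration of half-maximal effect; nearly all actives have a fitted effect of over 50% in size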
RORg inh: ROR gamma (mouse) transcription inhibition | Potency, µM (titrated, usually from 53.6 µM), for inactives: at the highest dose activity change, negative = inhibition, actives largely listed as inhibitors | AID 2551 | Drosophila S2 Gal4-RORgamma UAS-luciferase reporter, 20 h | P51450 | 310,000 compounds, 5.4% hits; note: potency is the fitted concentration of half-maximal effect; nearly all actives have a fitted effect of over 60% in size
Target sequence (P51450 whole entry, looked up, the tested form may be a part): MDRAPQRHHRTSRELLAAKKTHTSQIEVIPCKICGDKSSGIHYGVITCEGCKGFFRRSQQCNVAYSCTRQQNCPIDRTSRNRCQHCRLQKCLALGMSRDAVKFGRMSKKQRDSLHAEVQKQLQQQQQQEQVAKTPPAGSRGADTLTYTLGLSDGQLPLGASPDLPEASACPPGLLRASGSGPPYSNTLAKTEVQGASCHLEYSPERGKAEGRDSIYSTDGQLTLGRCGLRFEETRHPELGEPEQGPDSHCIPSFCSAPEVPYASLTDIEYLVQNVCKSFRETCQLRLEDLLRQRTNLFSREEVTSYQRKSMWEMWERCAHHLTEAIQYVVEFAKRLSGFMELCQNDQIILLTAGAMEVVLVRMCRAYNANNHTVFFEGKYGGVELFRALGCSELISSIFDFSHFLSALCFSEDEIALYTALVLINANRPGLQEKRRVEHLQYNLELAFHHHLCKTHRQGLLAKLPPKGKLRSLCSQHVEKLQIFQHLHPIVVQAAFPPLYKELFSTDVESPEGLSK
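Schneider cells (Drosophila), stable Gal4 DBD–ROR gamma + UAS-luc; 1 hr cmpd preincubation; Cu2+ induction 700 uM final; 20 hr ambient; luminescence.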
DT40 TDP1 CPT: DT40-hTDP1 cell growth loss with CPT. chicken DT40 Tdp1-/-;hTDP1 cells + 20 nM CPT, ATP luminescence, 48 h. Potency, µM (series often up to 46.2 µM), inactives show at the top dose activity change, negative = growth inhibition, usual class: inhibitors. 420,000 compounds, 12% hits. AID 686979; note: potency is the fitted concentration of half-maximal effect; nearly all actives have a fitted effect of over 55% in size
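Chicken DT40 Tdp1-/- cells stably complemented with human TDP1 were seeded at 400 cells/well in medium containing 20 nM camptothecin, exposed to pin-transferred compounds, and grown at 37 °C for at least 48 hr. Viability was read as ATP luminescence.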
Numbers without * were called inactive; ? = inconclusive; / = no result given; [ ] = dose if it differs, or a comment. Unless noted, calls come from the whole dose curve; as a rule, active = well fitted curve in the direction sought with a large enough effect; inconclusive = small, poorly fitted or top-dose-only effect, or another doubt; inactive = no such curve, though single readings can be large; an effect the other way counts as inactive or inconclusive. % is set by controls: 0 for no effect and ±100 for the full control effect.

SMILES | ELG1 repair inh | TDP1 cell noCPT | IL-1B inflam inh | VP16 counter | RORg inh | DT40 TDP1 CPT
COc1cccc(/C=C2\SC(=S)N(c3cccnc3)C2=O)c1OC | -13% | 4% | 34 | ? | 2% | 0%
CN(CC(=O)Nc1cccc(F)c1)C(=O)c1ccc(N2CCCC2)c([N+](=O)[O-])c1 | ? | 16µM* | -14 | / | / | 16µM*
O=C(Nc1ccc(Br)cn1)c1cccc2c1-c1ccccc1C2=O | -17% | 3.3µM* | 43 | 13% | -4% | 4.1µM*
C[C@H]1CN([C@@H](C)CO)S(=O)(=O)c2ccc(Br)cc2O[C@H]1CN(C)Cc1ccccc1 | / | ? | -9 | / | / | ?
COc1cccc(-c2nccc(NC3CCNCC3)n2)c1 | / | ? | / | -2% | ? | ?
O=C(NCc1cn(-c2ccccc2)nc1-c1ccccc1)c1cc([N+](=O)[O-])cc([N+](=O)[O-])c1 | -13% | ? | ? | -10% | ? | ?
COc1ccc(C(=C2C(=O)Nc3ccccc32)c2ccc(OC)cc2)cc1 | / | / | / | 5% | 22% | /
Cn1c(SCC(=O)N2c3ccccc3Sc3ccccc32)nc2ccccc21 | 0% | ? | ? | ? | -44% | ?
COc1ccc(C2=NN(C(=S)Nc3ccccc3)C(c3ccccc3)C2)cc1 (stereo unspecified) | 2% | 18µM* | -11 | -10% | -42% | ?
CCc1ccc(C(O)c2ncc(-c3ccccc3C(F)(F)F)[nH]2)cc1 (stereo unspecified) | / | ? | -4 | / | / | 29µM*
CC(=O)c1cccc(NC(=O)c2ccc(CN3CCc4ccccc4C3)cc2)c1 | 8.2µM* | -20% | -14 | ? | 16% | -27%
C/C(=N\OC(=O)Nc1ccc(Cl)cc1)c1ccc(F)c(F)c1 | ? | ? | -87* | 4% | 20% | 2%
Cc1onc(-c2ccccc2)c1C(=O)N1CCN(c2ccccc2)CC1 | -5% | ? | 19 | 1% | 0% | ?
COC(=O)c1ccc(Cl)cc1NC(=O)/C=C/c1ccc(C)o1 | 16% | ? | 0 | ? | ? | -9%
CCC1COCCS(=O)(=O)N1Cc1ccccc1C (stereo unspecified) | -8% | ? | 2 | -4% | -18% | -4%
CCCCN1C(=O)C(CC(=O)NC(c2ccccc2)c2ccccc2)CC(C(=O)N(CC)CC)=C1C (stereo unspecified) | / | 21µM* | ? | / | / | 18µM*
OCCCCCNc1ncnc2ccccc12 | ? | 7.3µM* | 46 | ? | ? | 8.2µM*
CCOC(=O)c1c(C)c(C(=O)NCc2ccc(Cl)cc2)c(C)n1C | / | -38% | / | / | / | -14%
CCc1cc2c(SCC(=O)N3CC(=O)Nc4ccccc43)ncnc2s1 | -7% | ? | 0 | 1% | 0% | ?
CCOC(=O)N1CCC(NC(=O)c2ccc3c(c2)N(Cc2ccc(Cl)cc2)C(=O)c2ccccc2S3(=O)=O)CC1 | / | 23µM* | / | / | / | ?
COc1ccc(OC)c(C(C(=O)NCc2ccco2)N(C(=O)Cn2nnc3ccccc32)C(C)C)c1 (stereo unspecified) | 1% | -29% | -12 | -9% | -16% | -23%
CCN(CC)c1ccc(S(=O)(=O)N2CCOCC2)cc1NC(=O)Cn1nc(C)c([N+](=O)[O-])c1C | -5% | ? | 2 | / | / | ?
